# Test results taken from ChEMBL document CHEMBL1961873, “Compounds: GSK PKIS; Assays: Nanosyn kinase panel” (2012).
# How the values were obtained:
# [1] = target: Sphingosine kinase 1 (Homo sapiens) (UniProt Q9NYA1); conditions: at 1 µM;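 further: mean SPHK1 inhibition value reported from the GSK PKIS kinase panel screen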
# [2] = target: T1, Sphingosine kinase 2 (Homo sapiens) (UniProt Q9NRA0); conditions: at 0.1 µM
# T1 sequence (whole entry): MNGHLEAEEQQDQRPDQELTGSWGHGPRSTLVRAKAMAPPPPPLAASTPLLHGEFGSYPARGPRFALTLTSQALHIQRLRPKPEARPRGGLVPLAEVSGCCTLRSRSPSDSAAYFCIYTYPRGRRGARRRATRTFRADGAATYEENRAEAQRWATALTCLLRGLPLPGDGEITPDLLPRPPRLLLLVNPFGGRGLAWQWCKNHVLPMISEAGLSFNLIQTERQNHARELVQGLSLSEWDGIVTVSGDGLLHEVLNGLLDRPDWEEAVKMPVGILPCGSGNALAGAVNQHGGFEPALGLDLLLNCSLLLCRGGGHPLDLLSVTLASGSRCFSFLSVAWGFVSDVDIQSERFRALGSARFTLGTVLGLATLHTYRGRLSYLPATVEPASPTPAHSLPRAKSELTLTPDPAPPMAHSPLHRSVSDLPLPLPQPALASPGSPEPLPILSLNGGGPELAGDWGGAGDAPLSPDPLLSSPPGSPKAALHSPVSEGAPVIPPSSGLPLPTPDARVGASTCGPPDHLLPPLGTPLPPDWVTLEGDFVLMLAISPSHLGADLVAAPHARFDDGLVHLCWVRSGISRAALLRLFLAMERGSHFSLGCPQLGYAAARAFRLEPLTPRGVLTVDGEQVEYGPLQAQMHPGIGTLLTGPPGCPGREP
# [3] = target: T1, Sphingosine kinase 2 (Homo sapiens); conditions: at 1 µM
# [4] = target: Casein kinase II subunit alpha (Homo sapiens) (UniProt P68400); conditions: at 0.1 µM
# Sequence of Casein kinase II subunit alpha (Homo sapiens) (P68400 whole entry, looked up): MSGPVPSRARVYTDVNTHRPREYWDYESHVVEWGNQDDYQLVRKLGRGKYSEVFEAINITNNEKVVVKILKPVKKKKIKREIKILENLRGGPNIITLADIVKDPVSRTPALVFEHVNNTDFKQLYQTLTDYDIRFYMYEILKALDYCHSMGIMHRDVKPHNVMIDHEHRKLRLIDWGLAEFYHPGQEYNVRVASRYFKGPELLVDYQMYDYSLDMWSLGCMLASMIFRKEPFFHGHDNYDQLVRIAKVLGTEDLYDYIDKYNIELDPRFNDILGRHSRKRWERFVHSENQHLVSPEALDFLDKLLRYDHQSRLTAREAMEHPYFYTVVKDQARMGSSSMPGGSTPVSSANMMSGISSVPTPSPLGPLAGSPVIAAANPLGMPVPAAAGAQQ
# [5] = target: Casein kinase II subunit alpha (Homo sapiens) (UniProt P68400); conditions: at 1 µM
# [6] = target: T2, Inhibitor of nuclear factor kappa-B kinase subunit alpha (Homo sapiens) (UniProt O15111); conditions: at 0.1 µM
# T2 sequence (whole entry): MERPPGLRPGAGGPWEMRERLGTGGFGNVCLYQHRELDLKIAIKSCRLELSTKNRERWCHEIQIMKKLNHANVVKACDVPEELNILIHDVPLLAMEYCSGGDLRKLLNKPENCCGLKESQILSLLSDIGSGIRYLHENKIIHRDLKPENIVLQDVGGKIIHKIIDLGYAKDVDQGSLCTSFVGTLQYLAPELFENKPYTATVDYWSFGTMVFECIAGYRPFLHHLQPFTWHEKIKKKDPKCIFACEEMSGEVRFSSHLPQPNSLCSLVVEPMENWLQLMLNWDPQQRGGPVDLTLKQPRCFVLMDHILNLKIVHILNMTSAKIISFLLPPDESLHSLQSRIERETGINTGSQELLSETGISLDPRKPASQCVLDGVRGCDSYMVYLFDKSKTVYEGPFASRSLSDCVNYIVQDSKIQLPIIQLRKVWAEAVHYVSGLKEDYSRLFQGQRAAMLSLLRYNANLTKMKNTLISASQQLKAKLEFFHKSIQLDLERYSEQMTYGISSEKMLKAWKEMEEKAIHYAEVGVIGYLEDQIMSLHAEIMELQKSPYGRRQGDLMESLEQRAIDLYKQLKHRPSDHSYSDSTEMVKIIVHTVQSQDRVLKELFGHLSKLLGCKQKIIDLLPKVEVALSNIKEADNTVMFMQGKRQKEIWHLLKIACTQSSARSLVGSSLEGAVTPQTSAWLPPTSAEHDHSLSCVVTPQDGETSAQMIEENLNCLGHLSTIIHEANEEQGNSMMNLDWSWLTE
# [7] = target: T2, Inhibitor of nuclear factor kappa-B kinase subunit alpha (Homo sapiens); conditions: at 1 µM
# [8] = target: T3, Inhibitor of nuclear factor kappa-B kinase subunit beta (Homo sapiens) (UniProt O14920); conditions: at 0.1 µM
# T3 sequence (whole entry): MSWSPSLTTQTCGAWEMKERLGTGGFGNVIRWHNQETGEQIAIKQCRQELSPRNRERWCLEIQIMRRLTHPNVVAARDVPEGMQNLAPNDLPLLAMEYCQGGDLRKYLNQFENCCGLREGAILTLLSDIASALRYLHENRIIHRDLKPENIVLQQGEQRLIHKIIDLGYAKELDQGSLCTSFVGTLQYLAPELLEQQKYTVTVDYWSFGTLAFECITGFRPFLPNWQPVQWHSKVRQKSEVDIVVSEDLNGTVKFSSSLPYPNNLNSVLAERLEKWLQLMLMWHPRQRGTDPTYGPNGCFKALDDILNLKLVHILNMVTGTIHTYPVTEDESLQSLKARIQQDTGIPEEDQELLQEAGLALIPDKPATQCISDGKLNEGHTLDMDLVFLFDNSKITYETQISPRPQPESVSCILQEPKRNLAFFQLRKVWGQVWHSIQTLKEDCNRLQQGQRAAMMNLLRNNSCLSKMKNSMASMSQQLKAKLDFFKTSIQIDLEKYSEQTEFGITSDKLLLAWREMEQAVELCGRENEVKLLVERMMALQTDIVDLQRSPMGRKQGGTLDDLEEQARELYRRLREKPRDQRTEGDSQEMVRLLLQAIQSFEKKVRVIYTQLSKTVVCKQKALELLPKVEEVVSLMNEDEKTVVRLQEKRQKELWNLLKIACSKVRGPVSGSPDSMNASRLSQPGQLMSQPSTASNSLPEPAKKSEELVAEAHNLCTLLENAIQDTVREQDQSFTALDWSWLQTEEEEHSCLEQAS
# [9] = target: T3, Inhibitor of nuclear factor kappa-B kinase subunit beta (Homo sapiens); conditions: at 1 µM
# [10] = target: T4, Inhibitor of nuclear factor kappa-B kinase subunit epsilon (Homo sapiens) (UniProt Q14164); conditions: at 0.1 µM
# T4 sequence (whole entry): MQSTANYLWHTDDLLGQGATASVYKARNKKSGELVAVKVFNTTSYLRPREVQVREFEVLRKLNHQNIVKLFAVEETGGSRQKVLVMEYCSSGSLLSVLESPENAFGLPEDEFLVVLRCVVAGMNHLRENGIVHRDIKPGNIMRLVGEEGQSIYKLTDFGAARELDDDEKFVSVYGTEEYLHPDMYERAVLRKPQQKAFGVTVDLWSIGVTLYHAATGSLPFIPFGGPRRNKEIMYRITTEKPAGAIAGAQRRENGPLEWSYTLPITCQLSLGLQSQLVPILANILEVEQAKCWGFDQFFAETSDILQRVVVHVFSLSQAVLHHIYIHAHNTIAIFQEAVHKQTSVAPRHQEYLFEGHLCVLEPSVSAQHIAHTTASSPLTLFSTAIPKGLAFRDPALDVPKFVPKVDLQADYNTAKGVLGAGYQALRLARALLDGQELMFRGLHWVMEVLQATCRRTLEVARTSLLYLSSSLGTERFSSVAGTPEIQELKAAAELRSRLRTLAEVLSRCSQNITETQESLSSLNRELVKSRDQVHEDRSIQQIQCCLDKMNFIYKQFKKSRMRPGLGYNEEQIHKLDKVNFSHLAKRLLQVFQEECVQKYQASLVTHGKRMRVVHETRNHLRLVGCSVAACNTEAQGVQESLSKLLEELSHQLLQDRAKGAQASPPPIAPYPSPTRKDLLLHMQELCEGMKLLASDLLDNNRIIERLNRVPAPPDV
# [11] = target: T4, Inhibitor of nuclear factor kappa-B kinase subunit epsilon (Homo sapiens); conditions: at 1 µM
# [12] = target: T5, Serine/threonine-protein kinase Nek1 (Homo sapiens) (UniProt Q96PY6); conditions: at 0.1 µM
# T5 sequence (whole entry): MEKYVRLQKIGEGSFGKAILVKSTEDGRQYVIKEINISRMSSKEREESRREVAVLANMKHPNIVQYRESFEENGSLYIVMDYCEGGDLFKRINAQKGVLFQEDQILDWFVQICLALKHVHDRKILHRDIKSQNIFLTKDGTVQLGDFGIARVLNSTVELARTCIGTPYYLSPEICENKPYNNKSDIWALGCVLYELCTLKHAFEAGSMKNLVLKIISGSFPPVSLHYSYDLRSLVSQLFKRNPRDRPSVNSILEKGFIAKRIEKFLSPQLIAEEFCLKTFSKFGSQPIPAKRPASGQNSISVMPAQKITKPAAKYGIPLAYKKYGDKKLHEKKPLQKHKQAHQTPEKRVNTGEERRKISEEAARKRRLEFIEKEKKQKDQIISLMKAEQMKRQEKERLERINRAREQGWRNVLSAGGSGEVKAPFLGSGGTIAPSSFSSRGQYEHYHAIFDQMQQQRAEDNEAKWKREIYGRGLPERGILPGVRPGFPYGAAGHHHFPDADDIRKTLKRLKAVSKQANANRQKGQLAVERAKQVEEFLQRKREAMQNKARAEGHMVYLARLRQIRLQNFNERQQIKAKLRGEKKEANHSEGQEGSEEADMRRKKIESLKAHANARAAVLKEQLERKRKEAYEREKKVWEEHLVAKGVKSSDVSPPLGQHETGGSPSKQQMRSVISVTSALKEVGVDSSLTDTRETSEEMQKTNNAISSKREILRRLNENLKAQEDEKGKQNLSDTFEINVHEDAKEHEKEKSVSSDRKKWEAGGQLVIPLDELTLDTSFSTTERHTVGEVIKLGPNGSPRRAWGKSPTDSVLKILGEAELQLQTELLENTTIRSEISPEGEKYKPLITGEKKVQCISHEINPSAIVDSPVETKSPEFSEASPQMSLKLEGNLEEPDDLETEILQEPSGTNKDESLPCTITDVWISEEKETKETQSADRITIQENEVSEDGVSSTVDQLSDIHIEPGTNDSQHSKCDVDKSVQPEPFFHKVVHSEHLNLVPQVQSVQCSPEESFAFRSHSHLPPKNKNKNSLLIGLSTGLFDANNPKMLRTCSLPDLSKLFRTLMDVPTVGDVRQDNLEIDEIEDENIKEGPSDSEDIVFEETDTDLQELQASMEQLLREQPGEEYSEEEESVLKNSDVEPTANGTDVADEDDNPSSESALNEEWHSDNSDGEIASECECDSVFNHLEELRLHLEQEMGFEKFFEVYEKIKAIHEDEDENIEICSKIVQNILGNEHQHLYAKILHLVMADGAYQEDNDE
# [13] = target: T5, Serine/threonine-protein kinase Nek1 (Homo sapiens); conditions: at 1 µM
# [14] = target: T6, Serine/threonine-protein kinase Nek2 (Homo sapiens) (UniProt P51955); conditions: at 0.1 µM
# T6 sequence (whole entry): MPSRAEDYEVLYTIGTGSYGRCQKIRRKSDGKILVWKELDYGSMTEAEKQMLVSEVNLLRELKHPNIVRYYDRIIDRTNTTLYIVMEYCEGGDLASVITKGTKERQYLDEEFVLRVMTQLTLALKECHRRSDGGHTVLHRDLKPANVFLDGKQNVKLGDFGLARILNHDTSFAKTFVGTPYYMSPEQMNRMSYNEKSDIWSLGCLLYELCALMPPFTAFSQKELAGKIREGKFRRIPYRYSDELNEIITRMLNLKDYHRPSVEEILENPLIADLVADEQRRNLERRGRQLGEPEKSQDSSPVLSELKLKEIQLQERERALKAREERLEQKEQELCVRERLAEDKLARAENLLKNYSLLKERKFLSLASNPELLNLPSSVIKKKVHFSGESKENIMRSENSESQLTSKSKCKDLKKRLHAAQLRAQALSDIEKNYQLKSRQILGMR
# [15] = target: T6, Serine/threonine-protein kinase Nek2 (Homo sapiens); conditions: at 1 µM
# [16] = target: Serine/threonine-protein kinase Nek6 (Homo sapiens) (UniProt Q9HC98); conditions: at 0.1 µM
# Sequence of Serine/threonine-protein kinase Nek6 (Homo sapiens) (Q9HC98 whole entry): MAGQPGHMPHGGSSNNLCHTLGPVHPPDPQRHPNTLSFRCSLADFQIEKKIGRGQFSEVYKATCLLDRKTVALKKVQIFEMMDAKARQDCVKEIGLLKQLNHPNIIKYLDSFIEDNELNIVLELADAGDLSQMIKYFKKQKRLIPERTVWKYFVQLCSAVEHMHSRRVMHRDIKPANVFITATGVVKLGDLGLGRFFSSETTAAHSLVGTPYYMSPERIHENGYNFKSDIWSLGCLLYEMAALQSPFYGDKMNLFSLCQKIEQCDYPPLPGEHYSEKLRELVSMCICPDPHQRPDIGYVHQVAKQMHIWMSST
# [17] = target: Serine/threonine-protein kinase Nek6 (Homo sapiens) (UniProt Q9HC98); conditions: at 1 µM
# [18] = target: Serine/threonine-protein kinase Nek7 (Homo sapiens) (UniProt Q8TDX7); conditions: at 0.1 µM
# Sequence of Serine/threonine-protein kinase Nek7 (Homo sapiens) (Q8TDX7 whole entry, looked up): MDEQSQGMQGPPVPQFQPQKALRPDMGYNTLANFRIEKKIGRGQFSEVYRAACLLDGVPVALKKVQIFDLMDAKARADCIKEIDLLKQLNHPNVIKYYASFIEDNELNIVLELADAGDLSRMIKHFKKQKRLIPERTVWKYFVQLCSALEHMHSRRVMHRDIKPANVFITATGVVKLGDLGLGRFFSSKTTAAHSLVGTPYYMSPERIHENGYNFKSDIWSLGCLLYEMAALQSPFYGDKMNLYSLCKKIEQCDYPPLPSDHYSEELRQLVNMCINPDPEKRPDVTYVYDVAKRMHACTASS
# [19] = target: Serine/threonine-protein kinase Nek7 (Homo sapiens) (UniProt Q8TDX7); conditions: at 1 µM
# [20] = target: T7, Serine/threonine-protein kinase Nek9 (Homo sapiens) (UniProt Q8TD19); conditions: at 0.1 µM;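 further: reported value is the mean percent inhibition of NEK9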
# T7 sequence (whole entry): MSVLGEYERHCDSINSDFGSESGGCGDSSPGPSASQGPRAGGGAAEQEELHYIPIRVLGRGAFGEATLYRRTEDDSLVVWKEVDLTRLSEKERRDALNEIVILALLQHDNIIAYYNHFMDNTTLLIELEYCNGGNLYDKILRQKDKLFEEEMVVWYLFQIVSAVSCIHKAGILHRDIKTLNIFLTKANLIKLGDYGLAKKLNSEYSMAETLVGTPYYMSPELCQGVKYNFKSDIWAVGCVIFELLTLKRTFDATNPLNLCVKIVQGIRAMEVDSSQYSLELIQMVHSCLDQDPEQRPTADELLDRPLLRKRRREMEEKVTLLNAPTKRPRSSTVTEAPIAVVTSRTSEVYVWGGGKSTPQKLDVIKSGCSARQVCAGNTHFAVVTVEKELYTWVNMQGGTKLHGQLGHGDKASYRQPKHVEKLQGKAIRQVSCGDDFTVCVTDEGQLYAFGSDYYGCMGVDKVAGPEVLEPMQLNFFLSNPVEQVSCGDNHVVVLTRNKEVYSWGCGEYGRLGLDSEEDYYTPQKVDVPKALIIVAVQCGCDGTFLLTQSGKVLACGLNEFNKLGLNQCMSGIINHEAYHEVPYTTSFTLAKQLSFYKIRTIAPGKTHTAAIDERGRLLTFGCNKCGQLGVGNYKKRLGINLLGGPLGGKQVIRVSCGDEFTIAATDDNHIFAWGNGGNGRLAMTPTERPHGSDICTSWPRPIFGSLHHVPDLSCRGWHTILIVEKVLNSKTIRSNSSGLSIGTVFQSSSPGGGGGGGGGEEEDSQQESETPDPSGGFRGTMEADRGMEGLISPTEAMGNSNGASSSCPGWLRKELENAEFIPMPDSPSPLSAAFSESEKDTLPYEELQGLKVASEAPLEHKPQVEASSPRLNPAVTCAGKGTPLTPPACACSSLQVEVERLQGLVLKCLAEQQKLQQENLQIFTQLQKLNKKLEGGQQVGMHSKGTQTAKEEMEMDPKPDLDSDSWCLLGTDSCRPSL
# Sequence of Sphingosine kinase 1 (Homo sapiens) (Q9NYA1 whole entry): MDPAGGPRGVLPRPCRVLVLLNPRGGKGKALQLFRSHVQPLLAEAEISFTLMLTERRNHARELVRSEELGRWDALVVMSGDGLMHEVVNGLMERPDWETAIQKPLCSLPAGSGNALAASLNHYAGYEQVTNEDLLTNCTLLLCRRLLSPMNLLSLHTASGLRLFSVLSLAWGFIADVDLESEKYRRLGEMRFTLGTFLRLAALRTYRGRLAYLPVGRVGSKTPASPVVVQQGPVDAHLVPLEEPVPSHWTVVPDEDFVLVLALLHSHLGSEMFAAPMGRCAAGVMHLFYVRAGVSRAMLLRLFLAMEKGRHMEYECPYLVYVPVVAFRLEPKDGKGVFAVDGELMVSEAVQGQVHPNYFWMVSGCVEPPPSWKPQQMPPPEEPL
structure (smiles),measurement,setting,value
NCc1ccc(-c2nc(-c3ccc(Cl)c(O)c3)c(-c3ccncc3)[nH]2)cc1,inhibition,[1],-0.71%
same,inhibition,[2],-0.06%
same,inhibition,[3],0%
same,inhibition,[4],0.86%
same,inhibition,[5],1.53%
same,inhibition,[6],3.45%
same,inhibition,[7],-3.91%
same,inhibition,[8],1.08%
same,inhibition,[9],0.02%
same,inhibition,[10],1.2%
same,inhibition,[11],-0.03%
same,inhibition,[12],0.3%
same,inhibition,[13],1.09%
same,inhibition,[14],-2.48%
same,inhibition,[15],0.73%
same,inhibition,[16],-0.93%
same,inhibition,[17],-1.57%
same,inhibition,[18],1.75%
same,inhibition,[19],1.7%
same,inhibition,[20],7.64%
